HTT cytoprotect: qHTS Multiplex Assay to Identify Dual Action Probes in a Cell Model of Huntington: Cytoprotection (ATP); Potency, µM (highest dose often 56.4 µM), most hits filed as activators; PC12 HTT-Q103 induced, cytoprotection, ATP luminescence, 40 h; AID 1471, 2008; actives 0.14% (n = 230,000); active means well fitted curve in the direction sought with a large enough effect; inconclusive means small, poorly fitted or top-dose-only effect, or another doubt; inactive means no such curve, though single readings can be large; an effect the other way counts as inactive or inconclusive; further: nearly all actives have a fitted effect of over 45% in size
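ATP quantification (ATPlite) reports survival of PC12 cells in which tebufenozide, 100 nM final, switches on Htt exon 1 with 103 glutamines linked to GFP; compounds are titrated.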
Lamin A splicing: qHTS Assay for Modulators of Lamin A Splicing; HeLa LMNA splicing GFP/RFP minigene ratio, 48 h; Potency, µM (titrated, usually from 46.1 µM), most hits filed as inhibitors; actives 0.01% (n = 200,000); AID 1487, 2009; active means well fitted inhibition curve with a large enough effect in the signal ratio, with a control signal flat, not every such curve was filed as active; inconclusive means small, poorly fitted or top-dose-only effect, or effect the other way, or a change in a side signal; the % refers to the signal ratio
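S3 HeLa stable clones carrying a lamin A-EGFP splicing minigene plus DsRed2 were seeded at 600 cells/well in Opti-MEM with 2% FBS, pin-dosed and incubated 48 h at 37°C. Acumen cytometry (488 nm) gave the GFP/RFP total-intensity ratio.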
HTT aggregate: qHTS Multiplex Assay to Identify Dual Action Probes in a Cell Model of Huntington: Aggregate Formation (GFP); AID 1688, 2009; actives 1.1% (n = 220,000); Potency, µM (top dose mostly 46.1 µM), hits mostly inhibitors; PC12 HttQ103-GFP aggregates, Acumen cytometry, 40 h; active means well fitted curve in the direction sought with a large enough effect; inconclusive means small, poorly fitted or top-dose-only effect, or another doubt; inactive means no such curve, though single readings can be large; an effect the other way counts as inactive or inconclusive; further: nearly all actives have a fitted effect of over 60% in size
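Huntingtin Q103 exon 1–GFP aggregates in induced PC12 cells (100 nM tebufenozide) were quantified by cytometry from lysates, with compounds dosed in titration.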
KDM4E inh: qHTS Assay for Inhibitors of Human Jumonji Domain Containing 2E (JMJD2E) | Lysine-specific demethylase 4E (Homo sapiens), B2RXH2 | JMJD2E catalytic domain, FDH-coupled NADH fluorescence (FDH is formaldehyde dehydrogenase) | actives 1.6% (n = 230,000) | Potency, µM (series often up to 57.1 µM), hits mostly inhibitors; further: nearly all actives have a fitted effect of over 50% in size
Target sequence (B2RXH2 1-337 limits assumed): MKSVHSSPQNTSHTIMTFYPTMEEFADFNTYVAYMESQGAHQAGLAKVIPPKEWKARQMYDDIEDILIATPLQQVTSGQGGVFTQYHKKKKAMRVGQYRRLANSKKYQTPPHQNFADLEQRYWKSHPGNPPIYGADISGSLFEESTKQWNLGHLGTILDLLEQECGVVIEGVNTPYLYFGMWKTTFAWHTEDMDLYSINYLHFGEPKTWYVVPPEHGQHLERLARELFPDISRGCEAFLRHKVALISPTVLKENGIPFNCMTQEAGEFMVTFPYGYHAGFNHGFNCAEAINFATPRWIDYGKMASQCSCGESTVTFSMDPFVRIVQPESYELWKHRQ
HPGD inh: qHTS Assay for Inhibitors of HPGD (15-Hydroxyprostaglandin Dehydrogenase); purified HPGD, NADH fluorescence kinetic, PGE2 substrate; Potency, µM, most hits filed as inhibitors; actives 4.3% (n = 150,000)
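NADH formation kinetics: reaction with 30 uM PGE2 and 1 mM NAD+ (final), 20 nM enzyme, Tris-HCl pH 8 with Tween 20, after 15 min compound preincubation at room temperature. Fluorescence change, last versus first of five reads.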
ALDH1A1 block: qHTS Assay for Inhibitors of Aldehyde Dehydrogenase 1 (ALDH1A1). Purified ALDH1A1, NADH fluorescence, propionaldehyde substrate. actives 7.3% (n = 220,000). Aldehyde dehydrogenase 1A1 (Homo sapiens), P00352. Potency, µM (highest dose often 75.3 µM), usual class: inhibitors
Numbers stand for hits; – = inactive; ? = inconclusive; · = not tested or not shown; [ ] = another dose, or the depositor's remark. Sampled rows, rich in hits. Any-hit rate of the full collection: about 9.2%. Unless noted, the call rests on the fitted dose curve; in most records, active means well fitted inhibition curve with a large enough effect (not every such curve was filed as active); inconclusive means small, poorly fitted or top-dose-only effect, or another doubt; inactive means no such curve, though single readings can be large or run the other way.

SMILES	HTT cytoprotect	Lamin A splicing	HTT aggregate	KDM4E inh	HPGD inh	ALDH1A1 block
CC1(C)CC(=O)C(CC2=C(O)CC(C)(C)CC2=O)=C(O)C1	–[1.9 µM]	–	–	–	–	8.91µM
c1csc(CNc2ccnc(-c3ccoc3)n2)c1	–	?	·	·	·	11µM
O=C(Nc1cccc(F)c1)N1CC2(CCN(C(=O)c3ccco3)CC2)C1	–	·	·	·	–	11µM
COc1ccc(Nc2nnc(SCC(=O)Nc3ccc4[nH]c(=O)[nH]c4c3)s2)cc1	–[10 µM]	·	–[9.22 µM]	–	·	16µM
COC(=O)\C(C(C)=O)=C(/C=C/C=C/C=C/N(C)C)N(C)C	–	–	–	22µM	–	–
COc1ccc(-n2nnnc2SCC(=O)Nc2ccc3c(c2)OCCO3)c(OC)c1	–	?	–	–	–	7.1µM
CC(=O)Nc1cccc(NS(=O)(=O)Cc2ccc(Cl)cc2)c1	–[0.074 µM]	–	–	–	–	28µM
CCc1cc2ccc(C)cc2nc1SCC(=O)c1ccc(NC(C)=O)cc1	–	–	–	–	8.9µM	25µM
CCOc1ccc(C2C(C#N)=C(N)SC(N)=C2C#N)c(OCC)c1	–[10 µM]	–	–	?	–	18µM
COc1cccc(/C=N/n2c(=S)n(C)c3ccccc32)c1OC	–	–	–	–	–	?
CCCCNC(=O)CNC(=S)N(Cc1ccc(C)cc1)Cc1ccco1	–	·	–	–	·	32µM
CC(=O)c1c(C)nc(-c2ccc(Cl)cc2)nc1N=CN(C)C	–[10 µM]	–	–	?	?	?
O=C(Nc1ccccc1F)c1ccc(COc2ccc(Cl)cc2Cl)o1	–[10 µM]	–	–	–	–	28µM
CCCCC#CC1C=CC(Oc2ccc(OC)cc2)C(CO)O1 (stereo unspecified)	–[10 µM]	·	·	·	·	–[13.5 µM]
COc1ccc(-n2cc(C(=O)c3cc(Cl)ccc3O)cc(C#N)c2=O)cc1	–	–	–	–	·	–
O=C(N/N=C/C=C\c1ccco1)c1ccccn1	–[10 µM]	·	–[9.22 µM]	?	·	·
O=C(COc1cccnc1[N+](=O)[O-])c1ccc(Cl)s1	–[10 µM]	·	–[9.22 µM]	14.1µM	·	0.708µM
O=C(NCc1ccco1)C1CCC(CNS(=O)(=O)c2cccc3cccnc23)CC1 (stereo unspecified)	–	–	–	–	20µM	13µM
Cc1oc2cc3c(C(=O)N4CCN(C)CC4)c(C)oc3cc2c1C(=O)N1CCN(C)CC1	–[10 µM]	·	·	·	·	·
Cc1ccccc1NC(=O)N1CCN(S(=O)(=O)c2ccccc2)CC1	–[10 µM]	–	–[9.22 µM]	–	·	–
CCN(CC)C(=O)c1cccnc1	–	·	–	·	·	·
COc1ccc(-c2cc3nc4ccccc4n3c(N)c2C#N)cc1	–[10 µM]	·	–[9.22 µM]	?	·	?
C=CCOC(=O)C1=C(C)N=C2SCCC(=O)N2C1c1ccc(OC(=O)c2ccco2)cc1 (stereo unspecified)	–	–	–	–	–	20µM
C/C=C/C1=CC2=CC(=O)C(C)(OC(=O)c3c(C)cc(O)cc3O)C(=O)C2=CO1 (stereo unspecified)	–	·	·	–	–	?
CCNc1ncc2ncc(=O)n(C3CC3)c2n1	–	–	·	·	·	?
COc1cc2ccccc2cc1C(=O)Nc1ccc(Cc2ccncc2)cc1	–	?	10µM	?	–	?
COC(=O)c1ccc(Sc2ccccc2NS(=O)(=O)c2ccc(C)cc2)nc1	–	–	–	–	–	28µM
Nc1ccc(N(CCO)CCO)cc1	–[10 µM]	–	–[9.22 µM]	–	·	15.8µM
COCCCn1c(SCC(=O)N2CC(=O)Nc3ccccc32)nnc1-c1ccoc1C	–	–	–	–	–	–
COc1ccc(-n2c(SCC(=O)N3CCCCC3)nc(O)cc2=O)cc1	–[10 µM]	–	–	–	–	22µM

Source: PubChem
